From PubChem BioAssay
ATXN2 expr inh: ATXN2 expression inhibition; HEK-293 ATXN2-luciferase reporter, luminescence, 24 h; Potency, µM (highest dose often 57 µM), for inactives: at the top dose activity change, negative = inhibition, actives largely listed as inhibitors; actives 0.72% (n = 360,000); note: % is set by controls: 0 for no effect and ±100 for the full control effect; nearly all actives have a fitted effect of over 55% in size
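qHTS (up to 57 uM final) was run with 24 h compound exposure of reporter cells at 37 °C. Each well was multiplexed: SteadyGlo luminescence measured ATXN2-luciferase expression after a fluorogenic Gly-Phe-AFC viability readout (25 uM final).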
TGFb SMAD3 inh: TGF-b pathway inhibition. AID 588855. HepG2 CAGA-GFP TGF-b/SMAD3 reporter, GFP fluorescence, 18 h; TGF-beta stimulated, 500 pg/mL final. Potency, µM (top dose mostly 46.1 µM), inactives show at the top dose activity, negative = inhibition, most hits filed as inhibitors. actives 1.2% (n = 410,000); note: % is set by controls: 0 for no effect and ±100 for the full control effect; nearly all actives have a fitted effect of over 65% in size
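Smad-responsive CAGA-GFP expression was quantified in HEPG2 cells exposed to compounds and 500 pg/mL final TGF-beta for 18 h at 37 degrees C; unstimulated wells defined full inhibition.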
Gal4-VP16 FLuc: inhibits Gal4-VP16 luciferase reporter, ROR gamma counter-screen; Drosophila S2 Gal4-VP16 UAS-luciferase, luminescence, 20 h; Potency, µM (highest dose often 53.6 µM), for inactives: top-dose activity, negative = inhibition, actives largely listed as inhibitors; actives 3.5% (n = 310,000); AID 2546;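 note: Gal4-VP16 expression switched on by copper sulfate through the metallothionein promoter; % is set by controls: 0 for no effect and ±100 for the full control effect; nearly all actives have a fitted effect of over 50% in size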
HepG2 tox: kills HepG2 cells in TGF-b inhibitor counter-screen; HepG2 CAGA-GFP viability, ATP luminescence, 18 h; Potency, µM (top dose mostly 46.1 µM), without a hit: top-dose activity change, negative = cytotoxicity, actives largely listed as cytotoxic; actives 0.76% (n = 410,000)
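CellTiter-Glo luminescence gave cytotoxicity after 18 hours at 37 degrees C. The cells were HepG2 CAGA-GFP in 1% FBS DMEM, stimulated with 500 pg/mL TGF-beta after compound addition. %Activity was normalised to no-cell wells (complete cell-killing) and DMSO (no toxicity), and curves were fitted and classified.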
ATXN viability: viability counter-screen for ATXN expression inhibitors. S2 cells (HEK-293 line with an ATXN2-luciferase reporter) viability, CellTiter-Fluor protease fluorescence, 24 h. AID 651635. Potency, µM (titrated, usually from 56.7 µM), most hits filed as cytotoxic. actives 0.49% (n = 400,000); note: nearly all actives have a fitted effect of over 40% in size
RORg inh: inhibitors of mouse ROR gamma transcriptional activity; Drosophila S2 Gal4-RORgamma UAS-luciferase reporter, 20 h; Potency, µM (doses to about 53.6 µM), without a hit: at the top dose activity change, negative = inhibition, usual class: inhibitors; actives 5.4% (n = 310,000); AID 2551; note: % is set by controls: 0 for no effect and ±100 for the full control effect; nearly all actives have a fitted effect of over 60% in size
Target sequence (P51450 whole entry, looked up, the tested form may be a part): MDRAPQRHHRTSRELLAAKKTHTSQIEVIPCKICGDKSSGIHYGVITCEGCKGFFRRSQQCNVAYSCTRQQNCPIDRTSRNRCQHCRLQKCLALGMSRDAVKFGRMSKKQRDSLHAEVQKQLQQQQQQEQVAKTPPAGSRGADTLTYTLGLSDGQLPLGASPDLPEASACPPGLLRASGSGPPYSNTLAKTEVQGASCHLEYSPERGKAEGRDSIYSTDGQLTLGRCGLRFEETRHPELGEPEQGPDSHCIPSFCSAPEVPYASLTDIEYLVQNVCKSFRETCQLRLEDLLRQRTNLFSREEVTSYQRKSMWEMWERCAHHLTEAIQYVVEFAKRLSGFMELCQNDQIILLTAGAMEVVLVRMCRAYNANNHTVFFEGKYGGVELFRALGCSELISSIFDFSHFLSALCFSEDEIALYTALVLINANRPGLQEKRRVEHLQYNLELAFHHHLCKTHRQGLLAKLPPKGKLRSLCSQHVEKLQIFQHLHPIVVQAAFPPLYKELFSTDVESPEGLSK
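Luciferase reporter read in Schneider cells carrying Gal4-RORγ (mouse) and UAS-Photinus luciferase; cells given compound 1 h before 700 uM copper sulfate induction, then incubated 20 h at ambient temperature.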
An asterisk follows results filed as active; [ ] = remark or other dose. An excerpt weighted towards active compounds, which were near 6.1% of everything screened. Calls come from the whole dose curve; as a rule, active = well fitted curve in the direction sought with a large enough effect; inconclusive = small, poorly fitted or top-dose-only effect, or another doubt; inactive = no such curve, though single readings can be large; an effect the other way counts as inactive or inconclusive. Potency is the fitted concentration of half-maximal effect.

Screening Cc1ccc2occ(CC(=O)Nc3ccc(Cl)c(C(F)(F)F)c3)c2c1 returned ATXN2 expr inh 25µM*, TGFb SMAD3 inh inconclusive, HepG2 tox 13µM* and ATXN viability inconclusive.
COc1ccc(Nc2c3c(nc4ccccc24)CCC3)cc1Cl was read as ATXN2 expr inh inconclusive, TGFb SMAD3 inh inconclusive and HepG2 tox -48%.
`CC(=O)OC[C@@H]1O[C@H](CCO/N=C(\C)CCC(=O)OC[C@@H]2O[C@H](C#Cc3ccccc3)C=C[C@@H]2Oc2ccc(C)cc2)C=C[C@@H]1OC(C)=O` gave Gal4-VP16 FLuc 6%[10 µM] and RORg inh 14%[10 µM].
`CCNC(=S)Nc1cc(Cl)ccc1Oc1ccccc1` gave ATXN2 expr inh -2%, TGFb SMAD3 inh inconclusive, Gal4-VP16 FLuc 10µM*, HepG2 tox -34%, ATXN viability inactive and RORg inh 4.5µM*.
O=C(NCC1CCCO1)Nc1cccc(Cl)c1 (centres undefined) was read as ATXN2 expr inh 10%, TGFb SMAD3 inh -9%, Gal4-VP16 FLuc 16%, HepG2 tox -1%, ATXN viability inactive and RORg inh 42%.
O=C(Nc1nc(=O)c2ccccc2s1)c1ccc(Cl)cc1 was read as ATXN2 expr inh 34%, TGFb SMAD3 inh 33%, Gal4-VP16 FLuc 26%[0.365 µM], HepG2 tox 7%, ATXN viability inactive and RORg inh 3.2µM*.
Cc1[nH]c2ccccc2c1C(=O)C(C)OC(=O)c1ccc([N+](=O)[O-])o1 (centres undefined) was read as ATXN2 expr inh -24%, TGFb SMAD3 inh inconclusive, Gal4-VP16 FLuc -23%, HepG2 tox -40%, ATXN viability inactive and RORg inh 14µM*.
`CCOc1ccc(-c2nc(CSCC(=O)NCCCN3CCCC3=O)c(C)o2)cc1` gave ATXN2 expr inh -26%, TGFb SMAD3 inh 3%, Gal4-VP16 FLuc -15%, HepG2 tox -57%, ATXN viability inactive and RORg inh -29%.
For CCCCN(C)C(=O)c1ccc(S(=O)(=O)N2CCOCC2)cc1 the results were ATXN2 expr inh 11%, TGFb SMAD3 inh 8%, Gal4-VP16 FLuc 6%, HepG2 tox -10%, ATXN viability inactive and RORg inh -7%.
`O=C1[C@H](Cc2ccccc2)NC/C=C\C[C@H](c2ccc(Cl)cc2)N1Cc1ccc(Cl)cc1` gave TGFb SMAD3 inh inconclusive and HepG2 tox -61%.
C/C(=N\NC(=S)NCc1ccccc1)c1ccc2ccccc2c1OC(F)F was read as ATXN2 expr inh inconclusive, TGFb SMAD3 inh inconclusive, Gal4-VP16 FLuc 2.2µM*, HepG2 tox -25%, ATXN viability inactive and RORg inh 2.2µM*.
CN(C)c1ccc(C=c2c3ccccc3n3c2c2ccccc2[n+]3C)cc1 was read as ATXN2 expr inh 6.3µM*, TGFb SMAD3 inh 2.5µM*, HepG2 tox -43% and ATXN viability inconclusive.
For CC(NC(=O)c1cccnc1)c1nnc2n1CCN(Cc1ccc(F)cc1F)CC2 (centres undefined) the results were ATXN viability inactive.
For NC(=S)Nc1ccc(Cl)c(Cl)c1 the results were TGFb SMAD3 inh -17%, Gal4-VP16 FLuc 0%, HepG2 tox -20%, ATXN viability inconclusive and RORg inh -18%.
O=C(O)c1cc(-c2ccc3ccccc3n2)nc2ccccc12 was read as ATXN2 expr inh inconclusive, TGFb SMAD3 inh 0%, Gal4-VP16 FLuc 11µM*, HepG2 tox -23%, ATXN viability inactive and RORg inh 5µM*.
`Cc1ccc(Cl)cc1NC(=O)C(Cc1ccccc1)N1C(=O)C2C3CCC(C3)C2C1=O` (centres undefined) gave ATXN2 expr inh -5%, TGFb SMAD3 inh -10%, Gal4-VP16 FLuc 79µM*, HepG2 tox -25%, ATXN viability inactive and RORg inh -20%.
`O=C(Cn1nc(-c2ccccc2)c2c(c1=O)CCCC2)Nc1ccc(F)c(Cl)c1` gave ATXN2 expr inh -22%, TGFb SMAD3 inh -5%, HepG2 tox -3% and ATXN viability inactive.
CC(=O)C1=C(c2ccc(Cl)c(Cl)c2)N(C(C)=O)n2cnnc2S1 was read as TGFb SMAD3 inh 5.6µM* and HepG2 tox -94%.
Screening Fc1ccc(CNC(=S)Nc2cccc(C(F)(F)F)c2)cc1 returned ATXN2 expr inh -21%, TGFb SMAD3 inh inconclusive, Gal4-VP16 FLuc inconclusive, HepG2 tox -30%, ATXN viability inactive and RORg inh inconclusive.
`S=C(Nc1ccccc1Oc1ccccc1)NC1CCCC1` gave TGFb SMAD3 inh -26%, Gal4-VP16 FLuc 7.1µM*, HepG2 tox -37%, ATXN viability inactive and RORg inh 3.2µM*.
`C=CCn1c(NS(=O)(=O)c2ccccc2)c(S(=O)(=O)c2ccc(C)cc2)c2nc3ccccc3nc21` gave ATXN2 expr inh -14%, TGFb SMAD3 inh inconclusive, Gal4-VP16 FLuc 25µM*, HepG2 tox 2%, ATXN viability inconclusive and RORg inh 16µM*.
C[C@H](NC(=O)c1nc[nH]c1C(=O)NCC(=O)OCc1ccccc1)C(=O)OC(C)(C)C was read as ATXN2 expr inh 2%, TGFb SMAD3 inh -43%, Gal4-VP16 FLuc inconclusive, HepG2 tox 0%, ATXN viability inactive and RORg inh -88%.
Screening O=C(NCc1ccccc1)[C@H](Cc1ccccc1)NC(=O)[C@@H]1O[C@@H]1C(=O)NCCc1ccc(O)cc1 returned ATXN2 expr inh 2%.
Screening CCOC(=O)c1ccc(NC(=O)c2nn(C)cc2Br)cc1 returned ATXN2 expr inh 23%, TGFb SMAD3 inh -2%, Gal4-VP16 FLuc 0%, HepG2 tox -18%, ATXN viability inactive and RORg inh 7%.
Screening O=S(=O)(NCc1nc2cccnc2n1Cc1ccc(F)cc1)c1ccc(Cl)s1 returned TGFb SMAD3 inh -19% and HepG2 tox -22%.
Screening COc1cccc2c1CCc1c-2nc2ccccc2c1C(=O)O returned ATXN2 expr inh inconclusive, TGFb SMAD3 inh -4%, Gal4-VP16 FLuc 10µM*, HepG2 tox -12%, ATXN viability inactive and RORg inh inconclusive.
CCc1ccc2c(c1)c1nc(C)sc1n2CC was read as ATXN2 expr inh -1%, TGFb SMAD3 inh 2%, Gal4-VP16 FLuc 11µM*, HepG2 tox 1%, ATXN viability inactive and RORg inh 10µM*.
